This is an account of results in PubChem BioAssay (NCATS).

Test [1] is described as follows: Drug repurposing screens with cells derived from glioblastoma tumor samples (AID 1345199). Further: nearly all actives have a fitted effect of over 40% in size. The following applies: GBM patient neurospheres viability, ATP luminescence, 48 h. Summed up:
(§1)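 Primary testing used CD133+ neurospheres from four GBM patients, seven concentrations, 48 h exposure and ATP-based viability; confirmation added three slower-growing patient lines.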

Test [2] deals with astro (control astrocytes). The test is described as above. The following applies: viability, ATP luminescence, 48 h; series mostly up to 45.9 µM. Summed up:
as §1

[3] abbreviates: at 20 µM (top of the series), tumour line C.
[4] abbreviates: at 21.2 µM (top of the series), tumour line B.
[5] abbreviates: at 21.2 µM (top of the series), tumour line D.
Setting [6] is: at 45.9 µM (top of the series), tumour line B.
[7] abbreviates: at 45.9 µM (top of the series), tumour line D.
Where [8] appears, read: at 46 µM (top of the series), tumour line A.
The mark [9] stands for this setting: at 46.1 µM (top of the series), tumour line C.
Where [10] appears, read: at 21.3 µM (top of the series), tumour line A.

Where “and” joins values, the source holds several entries; their conditions need not be identical. Identical values can stand only once. Results filed as inconclusive are left out. Unmarked numbers belong to inactive results. Calls of active or inactive are those of the source. The call rests on the fitted dose curve; in most records, active means well fitted inhibition curve with a large enough effect; inconclusive means small, poorly fitted or top-dose-only effect; inactive means flat fitted curve, though single readings scatter.
On the % scale 0 is the no-effect control and ±100 the full control effect; potency means the concentration at half of the fitted maximal effect.

As to `CN1CCc2c(c3ccccc3n2Cc2ccccc2)C1`, the figures for the activity, negative = cell killing in test [1] (setting [3]), in test [1] (setting [4]) and in test [1] (setting [5]) were -5.19%, -12.3% and -14.4%, respectively. In test [1] (tumour line A), the Potency is 5.62 µM (active). The Potency result in test [2] was “inactive”.

Consider `S=C=Nc1ccc(N=C=S)cc1`, for which the activity, negative = cell killing in test [1] (setting [6]) is -4.92%; in test [1] (setting [7]) it was -5.1%; in test [1] (setting [8]), -24.5%; in test [1] (setting [9]) it was -6.65%. Besides, the Potency result in test [2] was “inactive”.

With `COC1=C(OC)C(=O)C(C/C=C(\C)CC/C=C(\C)CC/C=C(\C)CC/C=C(\C)CC/C=C(\C)CC/C=C(\C)CC/C=C(\C)CC/C=C(\C)CC/C=C(\C)CCC=C(C)C)=C(C)C1=O`, the activity, negative = cell killing in test [1] (setting [6]) is 2.27%; in test [1] (setting [7]), -1.65%; in test [1] (setting [8]), -4.78%; in test [1] (setting [9]) it was 7.72%. The Potency entry in test [2] was “inactive”.

Regarding `O=C1CCC(=O)N1CO`, the activity, negative = cell killing in test [1] (setting [6]) was -0.626%; in test [1] (setting [7]), -0.644%; in test [1] (setting [8]), -17%; in test [1] (setting [9]), -0.827%. In test [2], the Potency entry is “inactive”.

Turning to `OC1OC[C@@H](O)[C@H](O)[C@@H]1O` (stereo not given in full), the activity, negative = cell killing in test [1] (setting [6]) is -0.633%; in test [1] (setting [7]), 10.5%; in test [1] (setting [8]), -6.9%; in test [1] (setting [9]) it was 14.5%. Moreover, the Potency result in test [2] was “inactive”.

As to `C=Cc1c(C)c2cc3nc(cc4[nH]c(cc5nc(cc1[nH]2)C(C)=C5CCC(=O)OC)c(CCC(=O)O)c4C)[C@@]1(C)C3=CC=C(C(=O)OC)[C@H]1C(=O)OC`, the activity, negative = cell killing was -5.62% in test [1] (setting [6]), -3.48% in test [1] (setting [7]), -5.65% in test [1] (setting [8]) and -20.1% in test [1] (setting [9]). For the same molecule, the Potency entry in test [2] is “inactive”.

As for `CCC(=O)OC(OP(=O)(CCCCc1ccccc1)CC(=O)N1C[C@H](C2CCCCC2)C[C@H]1C(=O)O)C(C)C` (stereo not given in full), the activity, negative = cell killing is -7.98% in test [1] (setting [6]), -19.4% in test [1] (setting [7]), -12.6% in test [1] (setting [8]) and -19% in test [1] (setting [9]). For the same molecule, the Potency result in test [2] was “inactive”.

Take `CCN1C(=O)NC(c2ccccc2)C1=O` (stereo not given): the activity, negative = cell killing is -11.1% in test [1] (setting [3]), -3.29% in test [1] (setting [4]), -11.8% in test [1] (setting [5]) and -9.7% in test [1] (setting [10]). The Potency entry in test [2] is “inactive”.

Regarding `NC(N)=NCC1COC2(CCCCC2)O1` (stereo not given), the activity, negative = cell killing is -12.8% in test [1] (setting [3]), -14.2% in test [1] (setting [4]), -12.9% in test [1] (setting [5]) and -18.6% in test [1] (setting [10]). In test [2], the Potency entry is “inactive”.

Consider `CSCCC(N)C(=O)O` (stereo not given), for which the activity, negative = cell killing in test [1] (setting [6]) was -9.94%; in test [1] (setting [7]), -6.77%; in test [1] (setting [8]), -11.9%; in test [1] (setting [9]), -3.8%. Further, the Potency result in test [2] was “inactive”.

As to `C=CC1=C(C(=O)O)N2C(=O)[C@@H](NC(=O)/C(=N\O)c3csc(N)n3)[C@H]2SC1` (stereo in doubt), the activity, negative = cell killing in test [1] (setting [6]) was 5.66% and -6.14%; in test [1] (setting [7]), -12.1% and -17.4%; in test [1] (setting [8]), -18.5%; in test [1] (setting [9]), 20.4% and -9.47%. Moreover, the Potency result in test [2] was “inactive”.

As to `CC(CC=O)CCCC(C)(C)O` (stereo not given), the activity, negative = cell killing in test [1] (setting [6]) is -11.5%; in test [1] (setting [7]), -18.7%; in test [1] (setting [8]) it was -27.2%; in test [1] (setting [9]), -24.1%. Further, in test [2], the Potency entry was “inactive”.

Consider `O=P(O)(O)CP(=O)(O)O`, for which the activity, negative = cell killing is -7.32% in test [1] (setting [6]), -1.92% in test [1] (setting [7]), -22% in test [1] (setting [8]) and -17.6% in test [1] (setting [9]). In addition, the Potency entry in test [2] is “inactive”.

For the molecule `CC1CS(=O)(=O)CCN1/N=C/c1ccc([N+](=O)[O-])o1` (stereo not given), the activity, negative = cell killing in test [1] (setting [3]) is -27.2%; in test [1] (setting [4]), -10%; in test [1] (setting [5]), -29.2%; in test [1] (setting [10]), -23%. The Potency result in test [2] is “inactive”.

As for `C/C=C/C=C/C(=O)O`, the activity, negative = cell killing was 2.26% in test [1] (setting [6]), -15.1% in test [1] (setting [7]), -7.83% in test [1] (setting [8]) and -7.57% in test [1] (setting [9]). In test [2], the Potency entry was “inactive”.

As for `CCOC(=O)[C@@H](N)CS`, the activity, negative = cell killing in test [1] (setting [6]) is -8.18%; in test [1] (setting [7]), -11.2%; in test [1] (setting [8]), -24.4%; in test [1] (setting [9]) it was 1.04%. In addition, in test [2], the Potency result is “inactive”.

Turning to `CC(/C=C/C=C(\C)C(=O)O[C@@H]1O[C@H](CO[C@@H]2O[C@H](CO)[C@@H](O)[C@H](O)[C@H]2O)[C@@H](O)[C@H](O)[C@H]1O)=C\C=C\C=C(C)\C=C\C=C(/C)C(=O)O[C@@H]1O[C@H](CO[C@@H]2O[C@H](CO)[C@@H](O)[C@H](O)[C@H]2O)[C@@H](O)[C@H](O)[C@H]1O`, the activity, negative = cell killing in test [1] (setting [6]) is -13.5%; in test [1] (setting [7]), 5.42%; in test [1] (setting [8]) it was -21.7%; in test [1] (setting [9]), 10.7%. The Potency result in test [2] is “inactive”.

As for `C=O`, the activity, negative = cell killing in test [1] (setting [6]) is -5.16%; in test [1] (setting [7]) it was -12.4%; in test [1] (setting [8]) it was -10.6%; in test [1] (setting [9]), 0.841%. The Potency entry in test [2] was “inactive”.

As to `COc1cc2c(cc1OC)[C@@H](Cc1cc(OC)c(OC)c(OC)c1)[N+](C)(CCCOC(=O)CC/C=C/CCC(=O)OCCC[N+]1(C)CCc3cc(OC)c(OC)cc3[C@H]1Cc1cc(OC)c(OC)c(OC)c1)CC2` (stereo not given in full), the activity, negative = cell killing in test [1] (setting [6]) was -17.7% and -2.67%; in test [1] (setting [7]), -12.5% and -11.6%; in test [1] (setting [8]), -22.5%; in test [1] (setting [9]) it was -14.7% and -8.1%. Moreover, the Potency result in test [2] was “inactive”.

Turning to `O=C1CCC(c2ccccc2)(C2CCN(Cc3ccccc3)CC2)C(=O)N1` (stereo not given), the activity, negative = cell killing was -26.8% in test [1] (setting [6]), -22.6% in test [1] (setting [7]) and -22.6% in test [1] (setting [9]). In addition, in test [1] (tumour line A), the Potency was 11.2 µM (active). Also, the Potency result in test [2] was “inactive”.
